These results are taken from paper PMC12820563, “FoxP3 forms a head-to-head dimer in vivo and stabilizes its multimerization on adjacent microsatellites”.

Whole data set: some 16,000 sequences, median “rpm ratio (pull-down/input)” near 0.5, cut for the highest 2% near 5.5. The sample as a whole holds a higher share of the highest values than the screen did.

This assay concerns the target T1, MBP-FoxP3dN (Mus musculus, UniProt Q99JB6 188-423).
T1 sequence: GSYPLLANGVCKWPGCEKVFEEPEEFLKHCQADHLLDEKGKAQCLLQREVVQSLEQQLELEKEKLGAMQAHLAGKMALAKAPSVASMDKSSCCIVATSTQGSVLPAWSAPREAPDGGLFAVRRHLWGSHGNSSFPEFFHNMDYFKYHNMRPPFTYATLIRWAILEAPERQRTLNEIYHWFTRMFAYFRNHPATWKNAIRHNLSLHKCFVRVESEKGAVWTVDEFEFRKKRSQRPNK
The assay can be described thus: PD-seq (MBP pull-down with sequencing); 20 mM Tris-HCl pH 7.5, 100 mM NaCl, 1.5 mM MgCl2, 0.4 uM protein, 0.1 uM dsDNA library, 30 min, room temperature, amylose pull-down; high values mean tight binding. The settings on record: protein: recombinant; tags: His6-MBP; chain copies: 2; dsDNA, one strand shown. An outline of the steps:
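A degenerate double-stranded DNA library, filled in with Klenow, was added at 0.1 µM to 0.4 µM His6-MBP-tagged mouse FoxP3 or FoxP1 fragment lacking the N-terminus, expressed in E. coli. Incubation lasted 30 min at room temperature in Tris pH 7.5 buffer with NaCl and MgCl2, after which complexes were collected on amylose resin, washed three times, digested with proteinase K to free the DNA, barcoded by PCR and sequenced by Illumina. Binding is the pooled-replicate reads-per-million enrichment of pull-down over input.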
With “GATGATTGTTCTCCCAGCTGATGAATTGAGCACGTCGAGTAAACAAATTTTCCTAATCTTTCTGTTCAAGCGCCATCTAC”, the binding signal is 0.919 RPM ratio (pull-down/input).
Then “GATGATTGTTCTCCCAGCTGATGAATTGTAATTGTCGAGTAAACAAATTTTCCTAATCTTTCTGTTCAAGCGCCATCTAC”, with 2.31 RPM ratio (pull-down/input); and “GATGATTGTTCTCCCAGCTGATGAATTCTATGTGTCGAGTAAACAAATTTTCCTAATCTTTCTGTTCAAGCGCCATCTAC”, with 1.96 RPM ratio (pull-down/input); and “GATGATTGTTCTCCCAGCTGATGAATTCAGCATGTCGAGTAAACAAATTTTCCTAATCTTTCTGTTCAAGCGCCATCTAC”, with 4.71 RPM ratio (pull-down/input).
In the case of “GATGATTGTTCTCCCAGCTGATGAATTGCATTATTCGAGTAAACAAATTTTCCTAATCTTTCTGTTCAAGCGCCATCTAC”, the binding signal is 3.3 RPM ratio (pull-down/input).
With “GATGATTGTTCTCCCAGCTGATGAATTCTGCCACTCGAGTAAACAAATTTTCCTAATCTTTCTGTTCAAGCGCCATCTAC”, the binding signal is 6.04 RPM ratio (pull-down/input).
Then “GATGATTGTTCTCCCAGCTGATGAATTGTTTTTCTCGAGTAAACAAATTTTCCTAATCTTTCTGTTCAAGCGCCATCTAC”, with 4.35 RPM ratio (pull-down/input).
Then “GATGATTGTTCTCCCAGCTGATGAATTGTAAAGATCGAGTAAACAAATTTTCCTAATCTTTCTGTTCAAGCGCCATCTAC”, with 0.29 RPM ratio (pull-down/input).
To “GATGATTGTTCTCCCAGCTGATGAATTGCCGCCATCGAGTAAACAAATTTTCCTAATCTTTCTGTTCAAGCGCCATCTAC” belongs 2.97 RPM ratio (pull-down/input); to “GATGATTGTTCTCCCAGCTGATGAATTTCTATTGTCGAGTAAACAAATTTTCCTAATCTTTCTGTTCAAGCGCCATCTAC”, 0.631 RPM ratio (pull-down/input).
As to “GATGATTGTTCTCCCAGCTGATGAATTTGTTGAGTCGAGTAAACAAATTTTCCTAATCTTTCTGTTCAAGCGCCATCTAC”, the binding signal was 5.53 RPM ratio (pull-down/input).
For “GATGATTGTTCTCCCAGCTGATGAATTCGGTAGGTCGAGTAAACAAATTTTCCTAATCTTTCTGTTCAAGCGCCATCTAC”, the binding signal was 0.485 RPM ratio (pull-down/input).
Consider “GATGATTGTTCTCCCAGCTGATGAATTGTGCGTCTCGAGTAAACAAATTTTCCTAATCTTTCTGTTCAAGCGCCATCTAC”, for which the binding signal was 6.12 RPM ratio (pull-down/input).
To “GATGATTGTTCTCCCAGCTGATGAATTTTATTTTTCGAGTAAACAAATTTTCCTAATCTTTCTGTTCAAGCGCCATCTAC” belongs 4.17 RPM ratio (pull-down/input); to “GATGATTGTTCTCCCAGCTGATGAATTACCACGCTCGAGTAAACAAATTTTCCTAATCTTTCTGTTCAAGCGCCATCTAC”, 0.466 RPM ratio (pull-down/input); to “GATGATTGTTCTCCCAGCTGATGAATTGAGTGCCTCGAGTAAACAAATTTTCCTAATCTTTCTGTTCAAGCGCCATCTAC”, 0.963 RPM ratio (pull-down/input).
For the sequence “GATGATTGTTCTCCCAGCTGATGAATTTTCCTTCTCGAGTAAACAAATTTTCCTAATCTTTCTGTTCAAGCGCCATCTAC”, the binding signal is 0.258 RPM ratio (pull-down/input).
Consider “GATGATTGTTCTCCCAGCTGATGAATTCGCAGCTTCGAGTAAACAAATTTTCCTAATCTTTCTGTTCAAGCGCCATCTAC”, for which the binding signal is 0.653 RPM ratio (pull-down/input).
To “GATGATTGTTCTCCCAGCTGATGAATTATGAAACTCGAGTAAACAAATTTTCCTAATCTTTCTGTTCAAGCGCCATCTAC” belongs 0.828 RPM ratio (pull-down/input); to “GATGATTGTTCTCCCAGCTGATGAATTCGCATCTTCGAGTAAACAAATTTTCCTAATCTTTCTGTTCAAGCGCCATCTAC”, 5.81 RPM ratio (pull-down/input); to “GATGATTGTTCTCCCAGCTGATGAATTGTTCGACTCGAGTAAACAAATTTTCCTAATCTTTCTGTTCAAGCGCCATCTAC”, 0.414 RPM ratio (pull-down/input).
Regarding “GATGATTGTTCTCCCAGCTGATGAATTCGTGGTTTCGAGTAAACAAATTTTCCTAATCTTTCTGTTCAAGCGCCATCTAC”, the binding signal is 1.35 RPM ratio (pull-down/input).
Turning to “GATGATTGTTCTCCCAGCTGATGAATTTGTCGTGTCGAGTAAACAAATTTTCCTAATCTTTCTGTTCAAGCGCCATCTAC”, the binding signal was 5.6 RPM ratio (pull-down/input).
“GATGATTGTTCTCCCAGCTGATGAATTGAATATGTCGAGTAAACAAATTTTCCTAATCTTTCTGTTCAAGCGCCATCTAC”: the binding signal is 0.689 RPM ratio (pull-down/input).
As for “GATGATTGTTCTCCCAGCTGATGAATTACTTACATCGAGTAAACAAATTTTCCTAATCTTTCTGTTCAAGCGCCATCTAC”, the binding signal is 0.574 RPM ratio (pull-down/input).
To “GATGATTGTTCTCCCAGCTGATGAATTCGCATTATCGAGTAAACAAATTTTCCTAATCTTTCTGTTCAAGCGCCATCTAC” belongs 3.53 RPM ratio (pull-down/input); to “GATGATTGTTCTCCCAGCTGATGAATTCTAGCATTCGAGTAAACAAATTTTCCTAATCTTTCTGTTCAAGCGCCATCTAC”, 5.17 RPM ratio (pull-down/input); to “GATGATTGTTCTCCCAGCTGATGAATTTGATTTATCGAGTAAACAAATTTTCCTAATCTTTCTGTTCAAGCGCCATCTAC”, 2.99 RPM ratio (pull-down/input).
Then “GATGATTGTTCTCCCAGCTGATGAATTTTTGACATCGAGTAAACAAATTTTCCTAATCTTTCTGTTCAAGCGCCATCTAC”, with 0.524 RPM ratio (pull-down/input); and “GATGATTGTTCTCCCAGCTGATGAATTATGCAATTCGAGTAAACAAATTTTCCTAATCTTTCTGTTCAAGCGCCATCTAC”, with 5.58 RPM ratio (pull-down/input); and “GATGATTGTTCTCCCAGCTGATGAATTCAAGCATTCGAGTAAACAAATTTTCCTAATCTTTCTGTTCAAGCGCCATCTAC”, with 4.27 RPM ratio (pull-down/input).
As to “GATGATTGTTCTCCCAGCTGATGAATTGTTGAATTCGAGTAAACAAATTTTCCTAATCTTTCTGTTCAAGCGCCATCTAC”, the binding signal was 1 RPM ratio (pull-down/input).
